According to the supplement of paper PMC11732987, “Enantioselective OTUD7B fragment discovery through chemoproteomics screening and high-throughput optimisation” (Communications Chemistry, 2025):

Experiments:
Assay in all cases: log2 ratio of Biotin-Ahx-Ub-VS probe labelling (fragment/DMSO); higher = less target engagement (more negative = stronger competition), active = hit call of the paper (q ≤ 0.05, log2 ratio ≤ -1)
Conditions in all cases: compound concentration: 200 uM; treatment time: 3 h
USP34 = USP34 (UniProt Q70CQ2)
Sequence of USP34 (Q70CQ2 whole entry, the tested form may be a part): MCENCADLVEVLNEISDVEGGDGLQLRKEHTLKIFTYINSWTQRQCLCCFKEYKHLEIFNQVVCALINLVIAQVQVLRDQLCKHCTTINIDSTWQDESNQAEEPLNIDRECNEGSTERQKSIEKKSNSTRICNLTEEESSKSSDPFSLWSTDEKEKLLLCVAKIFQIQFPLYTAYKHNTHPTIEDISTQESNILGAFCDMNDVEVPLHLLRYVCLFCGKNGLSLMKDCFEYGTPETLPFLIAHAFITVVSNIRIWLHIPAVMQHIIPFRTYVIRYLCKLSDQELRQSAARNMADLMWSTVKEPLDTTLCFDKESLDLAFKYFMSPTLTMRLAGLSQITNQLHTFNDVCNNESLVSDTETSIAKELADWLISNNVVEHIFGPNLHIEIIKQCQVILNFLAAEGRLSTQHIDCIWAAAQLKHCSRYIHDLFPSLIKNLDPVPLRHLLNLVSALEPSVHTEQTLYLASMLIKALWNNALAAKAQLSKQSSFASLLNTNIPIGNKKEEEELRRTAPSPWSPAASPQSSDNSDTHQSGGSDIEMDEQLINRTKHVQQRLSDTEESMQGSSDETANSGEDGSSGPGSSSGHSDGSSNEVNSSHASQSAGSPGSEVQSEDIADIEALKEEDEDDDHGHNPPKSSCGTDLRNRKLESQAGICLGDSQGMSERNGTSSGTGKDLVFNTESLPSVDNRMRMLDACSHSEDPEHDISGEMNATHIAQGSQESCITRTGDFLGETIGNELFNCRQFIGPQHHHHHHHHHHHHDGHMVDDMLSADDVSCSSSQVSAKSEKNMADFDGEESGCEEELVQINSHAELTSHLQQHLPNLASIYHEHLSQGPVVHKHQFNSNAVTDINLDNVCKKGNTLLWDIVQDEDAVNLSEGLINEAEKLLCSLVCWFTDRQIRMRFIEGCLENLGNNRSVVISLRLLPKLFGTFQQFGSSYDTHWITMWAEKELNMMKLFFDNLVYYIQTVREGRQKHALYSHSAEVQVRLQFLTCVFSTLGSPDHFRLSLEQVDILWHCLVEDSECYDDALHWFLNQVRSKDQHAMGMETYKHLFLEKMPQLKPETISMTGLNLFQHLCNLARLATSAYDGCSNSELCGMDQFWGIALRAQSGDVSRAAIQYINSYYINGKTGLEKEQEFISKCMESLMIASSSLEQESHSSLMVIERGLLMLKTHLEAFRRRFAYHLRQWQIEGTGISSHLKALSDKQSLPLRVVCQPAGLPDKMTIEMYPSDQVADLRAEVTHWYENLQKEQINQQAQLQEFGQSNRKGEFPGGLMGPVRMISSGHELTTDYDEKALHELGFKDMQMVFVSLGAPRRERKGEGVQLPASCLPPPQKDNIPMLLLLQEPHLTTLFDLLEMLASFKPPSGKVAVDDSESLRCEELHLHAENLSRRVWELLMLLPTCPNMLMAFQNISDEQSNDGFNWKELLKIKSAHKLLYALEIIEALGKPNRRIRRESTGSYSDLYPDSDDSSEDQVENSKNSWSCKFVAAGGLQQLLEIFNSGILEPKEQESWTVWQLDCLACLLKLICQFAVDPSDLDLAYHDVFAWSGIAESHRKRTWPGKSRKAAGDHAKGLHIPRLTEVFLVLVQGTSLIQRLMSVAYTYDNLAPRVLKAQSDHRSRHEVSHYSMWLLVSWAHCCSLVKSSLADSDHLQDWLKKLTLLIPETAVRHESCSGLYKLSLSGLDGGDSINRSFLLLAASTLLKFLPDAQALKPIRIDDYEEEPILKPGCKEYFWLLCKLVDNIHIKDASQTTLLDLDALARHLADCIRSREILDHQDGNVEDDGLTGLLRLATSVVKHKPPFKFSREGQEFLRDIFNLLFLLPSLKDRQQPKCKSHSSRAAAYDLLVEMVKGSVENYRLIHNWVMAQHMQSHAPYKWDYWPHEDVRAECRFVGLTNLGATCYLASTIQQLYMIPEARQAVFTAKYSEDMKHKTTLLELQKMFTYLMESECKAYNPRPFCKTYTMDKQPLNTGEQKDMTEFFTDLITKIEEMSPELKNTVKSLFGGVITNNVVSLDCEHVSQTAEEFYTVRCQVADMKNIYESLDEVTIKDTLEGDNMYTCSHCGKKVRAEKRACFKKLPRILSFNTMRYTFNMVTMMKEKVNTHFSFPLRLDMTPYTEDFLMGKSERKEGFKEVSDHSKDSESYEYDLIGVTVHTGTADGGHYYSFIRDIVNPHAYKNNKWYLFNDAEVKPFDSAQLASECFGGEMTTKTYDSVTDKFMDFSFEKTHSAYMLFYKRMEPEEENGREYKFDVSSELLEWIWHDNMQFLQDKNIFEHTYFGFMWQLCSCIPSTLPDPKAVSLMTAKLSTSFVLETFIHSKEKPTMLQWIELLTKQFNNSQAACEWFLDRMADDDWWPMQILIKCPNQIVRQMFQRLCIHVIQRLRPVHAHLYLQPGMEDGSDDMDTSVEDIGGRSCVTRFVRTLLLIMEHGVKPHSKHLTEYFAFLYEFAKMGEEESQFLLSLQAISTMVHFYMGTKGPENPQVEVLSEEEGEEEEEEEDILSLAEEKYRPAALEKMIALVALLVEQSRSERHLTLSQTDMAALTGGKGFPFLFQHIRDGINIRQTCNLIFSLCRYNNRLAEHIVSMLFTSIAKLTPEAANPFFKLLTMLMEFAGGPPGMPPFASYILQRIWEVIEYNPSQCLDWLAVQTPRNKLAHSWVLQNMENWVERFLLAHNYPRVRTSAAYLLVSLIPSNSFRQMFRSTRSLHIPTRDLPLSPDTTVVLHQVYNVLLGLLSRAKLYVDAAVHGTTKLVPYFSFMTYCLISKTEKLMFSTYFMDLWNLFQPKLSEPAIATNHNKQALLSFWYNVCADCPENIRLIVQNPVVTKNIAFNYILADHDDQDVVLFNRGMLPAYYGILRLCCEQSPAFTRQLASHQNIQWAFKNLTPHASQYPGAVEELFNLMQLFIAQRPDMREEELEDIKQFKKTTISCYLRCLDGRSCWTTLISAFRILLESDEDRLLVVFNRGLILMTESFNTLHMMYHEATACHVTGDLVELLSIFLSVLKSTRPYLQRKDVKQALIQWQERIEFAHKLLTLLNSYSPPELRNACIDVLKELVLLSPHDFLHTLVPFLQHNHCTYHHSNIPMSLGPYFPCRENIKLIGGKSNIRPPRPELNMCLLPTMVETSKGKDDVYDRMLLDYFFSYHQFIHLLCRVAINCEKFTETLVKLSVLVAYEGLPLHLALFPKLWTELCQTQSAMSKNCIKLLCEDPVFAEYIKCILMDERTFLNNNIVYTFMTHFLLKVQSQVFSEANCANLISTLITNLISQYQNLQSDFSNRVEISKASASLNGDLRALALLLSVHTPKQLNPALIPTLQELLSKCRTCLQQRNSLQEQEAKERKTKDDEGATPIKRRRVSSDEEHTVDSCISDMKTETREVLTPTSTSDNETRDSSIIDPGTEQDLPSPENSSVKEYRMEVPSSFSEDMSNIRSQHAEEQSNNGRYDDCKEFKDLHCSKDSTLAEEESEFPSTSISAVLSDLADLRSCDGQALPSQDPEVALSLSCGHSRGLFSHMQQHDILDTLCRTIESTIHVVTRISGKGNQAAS
Summary of the method: (§1)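 HEK293T lysate in Tris/CHAPS/IGEPAL buffer with protease inhibitors (495 µg per sample) was given fragment at 200 µM or vehicle for 3 h, in triplicate. It then received Biotin-Ahx-Ub-VS at 0.5 µM final for 1 h. Labelled DUBs were NeutrAvidin-enriched, digested with LysC and trypsin, and run by diaPASEF LC-MS/MS. Values are average log2 fragment/vehicle ratios by unpaired t-test on global-median-normalised Spectronaut quantities of proteins with ≥2 unique peptides.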

USP36 = target: T1, USP36 (UniProt Q9P275)
T1 sequence (whole entry): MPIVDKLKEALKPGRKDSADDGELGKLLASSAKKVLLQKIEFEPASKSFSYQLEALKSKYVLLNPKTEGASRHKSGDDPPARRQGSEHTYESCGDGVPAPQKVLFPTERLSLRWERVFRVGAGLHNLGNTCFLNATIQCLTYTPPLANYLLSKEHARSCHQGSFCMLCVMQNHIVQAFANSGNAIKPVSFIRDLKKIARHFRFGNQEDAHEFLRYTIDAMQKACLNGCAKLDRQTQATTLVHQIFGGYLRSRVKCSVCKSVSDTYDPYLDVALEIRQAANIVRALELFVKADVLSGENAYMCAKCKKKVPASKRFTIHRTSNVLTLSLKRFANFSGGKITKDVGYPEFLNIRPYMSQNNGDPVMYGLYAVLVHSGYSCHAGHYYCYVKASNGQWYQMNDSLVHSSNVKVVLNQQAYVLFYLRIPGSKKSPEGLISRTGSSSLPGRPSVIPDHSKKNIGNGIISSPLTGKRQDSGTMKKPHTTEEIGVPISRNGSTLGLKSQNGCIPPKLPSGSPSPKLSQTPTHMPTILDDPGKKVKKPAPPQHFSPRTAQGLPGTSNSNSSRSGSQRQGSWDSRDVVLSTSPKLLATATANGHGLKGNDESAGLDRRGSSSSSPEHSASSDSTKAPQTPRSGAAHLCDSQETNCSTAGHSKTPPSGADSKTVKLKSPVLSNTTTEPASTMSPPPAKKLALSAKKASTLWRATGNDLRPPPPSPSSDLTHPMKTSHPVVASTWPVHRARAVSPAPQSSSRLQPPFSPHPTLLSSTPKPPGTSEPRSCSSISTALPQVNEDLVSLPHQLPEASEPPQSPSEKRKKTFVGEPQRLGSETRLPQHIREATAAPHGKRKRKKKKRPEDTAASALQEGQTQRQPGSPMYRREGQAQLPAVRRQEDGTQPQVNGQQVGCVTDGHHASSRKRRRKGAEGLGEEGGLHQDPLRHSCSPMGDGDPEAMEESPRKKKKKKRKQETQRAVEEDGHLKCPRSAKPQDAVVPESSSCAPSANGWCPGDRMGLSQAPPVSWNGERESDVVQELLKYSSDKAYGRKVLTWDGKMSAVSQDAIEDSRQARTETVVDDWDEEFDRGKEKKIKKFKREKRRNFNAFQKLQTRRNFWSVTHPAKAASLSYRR
Summary of the method: as §1

USP38 = target: T2, USP38 (UniProt Q8NB14)
T2 sequence (whole entry): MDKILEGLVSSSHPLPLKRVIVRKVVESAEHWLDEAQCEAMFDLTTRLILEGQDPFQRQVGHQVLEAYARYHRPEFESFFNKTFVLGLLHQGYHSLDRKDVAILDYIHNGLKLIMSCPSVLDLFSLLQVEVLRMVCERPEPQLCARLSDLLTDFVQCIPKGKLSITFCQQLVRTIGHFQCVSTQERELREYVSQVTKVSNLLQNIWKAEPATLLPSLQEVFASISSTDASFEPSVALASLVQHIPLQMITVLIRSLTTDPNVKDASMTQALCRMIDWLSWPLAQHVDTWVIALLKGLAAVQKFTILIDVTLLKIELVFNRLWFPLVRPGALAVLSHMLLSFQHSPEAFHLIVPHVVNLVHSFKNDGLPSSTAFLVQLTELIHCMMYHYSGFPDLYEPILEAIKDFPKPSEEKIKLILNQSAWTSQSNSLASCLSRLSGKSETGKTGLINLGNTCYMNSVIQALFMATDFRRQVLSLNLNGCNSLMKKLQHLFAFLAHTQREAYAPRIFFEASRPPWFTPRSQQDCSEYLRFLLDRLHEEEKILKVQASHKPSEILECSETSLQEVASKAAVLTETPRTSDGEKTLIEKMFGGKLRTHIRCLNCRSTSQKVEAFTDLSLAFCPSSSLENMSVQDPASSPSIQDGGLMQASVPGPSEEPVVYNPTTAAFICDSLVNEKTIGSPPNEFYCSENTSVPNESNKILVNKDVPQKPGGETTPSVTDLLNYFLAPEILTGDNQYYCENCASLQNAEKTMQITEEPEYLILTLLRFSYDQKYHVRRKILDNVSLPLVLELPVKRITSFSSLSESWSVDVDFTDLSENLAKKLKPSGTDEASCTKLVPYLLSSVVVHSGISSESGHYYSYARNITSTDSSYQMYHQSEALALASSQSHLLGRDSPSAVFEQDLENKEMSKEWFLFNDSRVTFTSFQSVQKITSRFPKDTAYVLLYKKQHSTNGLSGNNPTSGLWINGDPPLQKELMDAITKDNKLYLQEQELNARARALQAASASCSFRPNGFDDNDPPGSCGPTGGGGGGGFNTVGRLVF
Summary of the method: as §1

USP39 = target: T3, USP39 (UniProt Q53GS9)
T3 sequence (whole entry): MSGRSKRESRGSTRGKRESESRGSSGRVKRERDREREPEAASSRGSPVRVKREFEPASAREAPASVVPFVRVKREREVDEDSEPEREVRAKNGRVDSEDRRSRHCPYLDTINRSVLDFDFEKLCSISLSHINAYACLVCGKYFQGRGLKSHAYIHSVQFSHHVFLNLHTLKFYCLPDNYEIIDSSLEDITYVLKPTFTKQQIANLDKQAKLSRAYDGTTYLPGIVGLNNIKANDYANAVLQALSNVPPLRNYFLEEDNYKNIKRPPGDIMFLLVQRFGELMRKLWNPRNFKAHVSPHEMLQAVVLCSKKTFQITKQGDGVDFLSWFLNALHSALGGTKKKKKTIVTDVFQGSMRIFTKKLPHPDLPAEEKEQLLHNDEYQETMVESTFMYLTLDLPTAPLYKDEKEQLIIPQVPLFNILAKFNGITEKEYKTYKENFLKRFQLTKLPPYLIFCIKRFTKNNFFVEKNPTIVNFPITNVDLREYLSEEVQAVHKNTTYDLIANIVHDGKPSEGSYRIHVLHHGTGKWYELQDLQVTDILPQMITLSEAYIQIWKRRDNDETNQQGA
Summary of the method: as §1

USP4 = target: T4, USP4 (UniProt Q13107)
T4 sequence (whole entry): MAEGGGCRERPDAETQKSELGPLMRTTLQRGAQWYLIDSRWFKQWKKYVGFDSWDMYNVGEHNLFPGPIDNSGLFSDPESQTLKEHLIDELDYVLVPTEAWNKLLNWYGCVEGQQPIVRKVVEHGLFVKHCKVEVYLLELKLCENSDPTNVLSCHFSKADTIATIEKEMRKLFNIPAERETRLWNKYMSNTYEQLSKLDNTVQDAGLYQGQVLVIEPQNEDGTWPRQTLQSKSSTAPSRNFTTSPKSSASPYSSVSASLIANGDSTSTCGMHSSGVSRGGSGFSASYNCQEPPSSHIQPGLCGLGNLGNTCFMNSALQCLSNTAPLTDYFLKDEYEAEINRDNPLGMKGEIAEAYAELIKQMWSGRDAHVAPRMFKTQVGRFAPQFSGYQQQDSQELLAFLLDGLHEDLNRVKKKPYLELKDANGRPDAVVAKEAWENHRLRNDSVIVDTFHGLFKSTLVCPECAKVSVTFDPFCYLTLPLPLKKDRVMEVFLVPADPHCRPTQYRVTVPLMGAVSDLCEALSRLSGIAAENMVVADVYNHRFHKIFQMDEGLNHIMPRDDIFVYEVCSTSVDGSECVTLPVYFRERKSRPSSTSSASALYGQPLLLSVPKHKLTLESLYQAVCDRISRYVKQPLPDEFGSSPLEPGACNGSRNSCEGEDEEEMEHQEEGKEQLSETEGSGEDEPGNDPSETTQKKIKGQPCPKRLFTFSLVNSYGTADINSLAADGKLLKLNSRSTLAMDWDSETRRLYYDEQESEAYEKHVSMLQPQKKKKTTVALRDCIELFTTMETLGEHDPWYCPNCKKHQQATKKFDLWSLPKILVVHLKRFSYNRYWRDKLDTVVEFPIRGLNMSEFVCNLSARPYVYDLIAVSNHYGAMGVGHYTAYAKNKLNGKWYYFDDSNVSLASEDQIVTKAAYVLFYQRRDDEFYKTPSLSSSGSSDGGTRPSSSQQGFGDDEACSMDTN
Summary of the method: as §1

Measured: log2 ratio of Biotin-Ahx-Ub-VS probe labelling

CN1c2ccccc2C(NC(=O)CCl)CS1(=O)=O (stereo not given)
inactive: USP34 -0.111 | USP36 -0.287 | USP38 -0.071 | USP39 0.00949 | USP4 0.0683
